In PubChem BioAssay (EPA / NIEHS) one finds outcome and AC50 data, which are given here for twelve molecules.

A short description of test [1]: ATG_TCF_b_cat_CIS: Attagene CIS-FACTORIAL HepG2 Assay for human T-Cell-Factor with beta-catenin (TCF/b-cat) (AID 2282965; active means hit-call score of the fitted dose curve at least 0.9, where 1 is the maximum; inactive means score below 0.9). The following applies: HepG2 TCF/beta-catenin cis-reporter transcription, actives raise or lower the signal. Summed up: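 Endogenous transcription factor activity is captured through cis-promoter reporter constructs transiently introduced into human HepG2 liver cells. Induced reporter mRNA is measured after 24 h and fitted bidirectionally relative to DMSO.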

Test [2] can be described thus: ATG_TAL_CIS: Attagene CIS-FACTORIAL HepG2 Assay for human TAL Basal Promoter (AID 2282966; active means hit-call score of the fitted dose curve at least 0.9, where 1 is the maximum; inactive means score below 0.9;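 further: background control endpoint measuring basal TAL promoter reporter mRNA not a specific factor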). The following applies: HepG2 Attagene cis-factorial TAL promoter reporter; actives raise or lower the signal. The method, boiled down: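 Endogenous transcription-factor activity is sensed in HepG2 cells through transfected cis-promoter reporter constructs. After 24 h dosing, reporter transcripts are quantified by RT-PCR and capillary electrophoresis. Gain or loss of signal is fitted relative to DMSO.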

Test [3] in a line: ATG_TGFb_CIS: Attagene CIS-FACTORIAL HepG2 Assay for human Transforming Growth Factor (TGF) (AID 2282967; active means hit-call score of the fitted dose curve at least 0.9, where 1 is the maximum; inactive means score below 0.9). The following applies: HepG2 Attagene CIS TGFb reporter, mRNA transcription; actives raise or lower the signal. Summed up: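 HepG2 cells transiently transfected with cis-promoter-driven multiple reporter units measure endogenous TF activity; reporter mRNA quantified at 24 h by RT-PCR, FAM labeling, HpaI digestion and capillary electrophoresis. Bidirectional fit vs DMSO.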

A short description of test [4]: ATG_VDRE_CIS: Attagene CIS-FACTORIAL HepG2 Assay for human Vitamin D Receptor Element (VDRE) (AID 2282968; active means hit-call score of the fitted dose curve at least 0.9, where 1 is the maximum; inactive means score below 0.9). The settings on record: HepG2 VDRE cis-reporter transcription, actives raise or lower the signal. Summed up:
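Measures endogenous factor activity through cis-element-driven reporter transcripts in transiently transfected HepG2. Cells are treated 24 h; reporter mRNA is quantified by RT-PCR and capillary electrophoresis; fitting is bidirectional.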

Test [5] concerns the target Estrogen receptor (Homo sapiens) (UniProt P03372). The test can be described thus: ATG_ERa_TRANS: Attagene TRANS-FACTORIAL HepG2 Assay for human Estrogen Receptor alpha (ERa) (AID 2282970). The following applies: HepG2 Attagene TRANS ERa GAL4 reporter, mRNA. The method, boiled down:
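Transfected HepG2 cells carrying GAL4-UAS-driven reporter units were dosed for 24 hours. Total RNA was reverse-transcribed, reporter sequences PCR-amplified, FAM-labelled, HpaI-digested and resolved by capillary electrophoresis. Increases over DMSO control defined activity.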

For test [6], the target named is X-box-binding protein 1 (Homo sapiens) (UniProt P17861). The test can be described thus: ATG_Xbp1_CIS: Attagene CIS-FACTORIAL HepG2 Assay for human X-box Binding Protein 1 (XBP1) (AID 2282972; active means hit-call score of the fitted dose curve at least 0.9, where 1 is the maximum; inactive means score below 0.9). The settings on record: HepG2 XBP1 cis-element reporter, Attagene multiplex; actives raise or lower the signal. Summed up: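 Changes in reporter transcript abundance, read by RT-PCR and capillary electrophoresis, reflect endogenous transcription factor activity. Transfected HepG2 cells received compound for 24 hours; DMSO defined baseline for bidirectional analysis.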

Test [7] concerns the target Androgen receptor (Homo sapiens) (UniProt P10275). Description: ATG_AR_TRANS: Attagene TRANS-FACTORIAL HepG2 Assay for human Androgen Receptor (AR) (AID 2282973). The following applies: HepG2 Attagene TRANS-FACTORIAL AR reporter transcription. The method, boiled down:
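Transfected HepG2, 24 h treatment, chimeric NR-Gal4 driving GAL4-UAS reporters. mRNA induction by RT-PCR/capillary electrophoresis fluorescence; DMSO as negative control and baseline.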

Test [8] in a line: ATG_GAL4_TRANS: Attagene TRANS-FACTORIAL HepG2 Assay for GAL4 (Internal Marker) (AID 2282976). The following applies: HepG2 Attagene TRANS GAL4 internal marker reporter. Summed up: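 Fluorescence from capillary electrophoresis of labelled RT-PCR products quantifies reporter mRNA induction after 24 h dosing of HepG2 cells carrying transfected GAL4-UAS reporter transcription units. Vehicle DMSO serves as baseline.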

Test [9] concerns the target Glucocorticoid receptor (Homo sapiens) (UniProt P04150). Description: ATG_GR_TRANS: Attagene TRANS-FACTORIAL HepG2 Assay for human Glucocorticoid Receptor (GR) (AID 2282978).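 Further: activators score as hits since higher reporter transcript over DMSO is fitted.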 The following applies: HepG2 Attagene TRANS GR reporter, mRNA transcription. The method, boiled down:
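Transient MRTU transfection of HepG2 (GAL4-UAS reporters, exogenous NR-GAL4 chimeras), 24 h dosing. Readout: reporter transcript via RT-PCR + capillary electrophoresis fluorescence. Positive direction vs DMSO baseline.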

The target of test [10] is Bile acid receptor (Homo sapiens) (UniProt Q96RI1). Description: ATG_FXR_TRANS: Attagene TRANS-FACTORIAL HepG2 Assay for Farnesoid X Receptor (FXR) (AID 2282979).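 Further: hits raise reporter mRNA above DMSO so AC50 marks FXR activation.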 The settings on record: HepG2 Attagene TRANS FXR-GAL4 reporter transcription. The method, boiled down:
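Chimeric FXR-GAL4 activity in transiently transfected human HepG2 liver cells is scored as induction of reporter mRNA after 24 h of dosing. Detection uses RT-PCR with fluorescent labelling and capillary electrophoresis, with DMSO serving as baseline.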

Test [11] has as its target Oxysterols receptor LXR-beta (Homo sapiens) (UniProt P55055). The test can be described thus: ATG_LXRb_TRANS: Attagene TRANS-FACTORIAL HepG2 Assay for human Liver X Receptor beta (LXRb) (AID 2282981). The following applies: HepG2 Attagene TRANS GAL4-LXRb reporter, mRNA. Summed up:
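After 24 h of chemical treatment, transfected HepG2 cells yield total RNA; reporter cDNA is PCR-amplified, FAM-labelled, HpaI-cut and run on capillary electrophoresis. Signal reflects chimeric LXRb-Gal4 activity on GAL4-UAS reporters.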

The nature of test [12]: ATG_M_32_TRANS: Attagene TRANS-FACTORIAL HepG2 Assay for M32 Transcription Factor (Internal Marker) (AID 2282984).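 Further: transcript level of a background control reporter unit measured by RT-PCR and capillary electrophoresis.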 The settings on record: HepG2 Attagene TRANS M32 internal marker reporter. Summed up: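 Cell-based TRANS-format assay in HepG2: exogenous chimeric GAL4 reporter units transiently expressed, compounds applied 24 h. Reporter mRNA detected by RT-PCR plus capillary electrophoresis; this readout is an internal background marker.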

Test [13] concerns the target Nuclear receptor subfamily 1 group I member 3 (Homo sapiens) (UniProt Q14994). The test can be described thus: ATG_CAR_TRANS: Attagene TRANS-FACTORIAL HepG2 Assay for human Constitutive Androstane Receptor (CAR) (AID 2282969).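 Further: activators raise reporter mRNA above DMSO so AC50 marks induction.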 The following applies: HepG2 Attagene TRANS-FACTORIAL CAR reporter. Summed up:
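Signal is reporter mRNA induction relative to DMSO, measured 24 h after dosing by RT-PCR with fluorescent primer extension and capillary electrophoresis. Human HepG2 liver cells carried transiently transfected chimeric NR-Gal4/GAL4-UAS reporter constructs.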

The nature of test [14]: ATG_M_06_TRANS: Attagene TRANS-FACTORIAL HepG2 Assay for M06 Transcription Factor (Internal Marker) (AID 2282983). The settings on record: HepG2 Attagene TRANS M06 internal marker reporter. Summed up: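 Human liver HepG2 cells bearing transiently transfected chimeric NR-GAL4 reporter units were treated with chemicals for 24 h. Total RNA was reverse-transcribed, reporter sequences amplified and labelled, then quantified by capillary electrophoresis. Activity was fitted upward relative to DMSO.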

Test [15] concerns the target Estrogen-related receptor gamma (Homo sapiens) (UniProt P62508). Description: ATG_ERRg_TRANS: Attagene TRANS-FACTORIAL HepG2 Assay for human Estrogen-Related Receptor gamma (ERRg) (AID 2282977).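 Further: hits increase reporter signal over DMSO so potencies reflect activators.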 The following applies: HepG2 Attagene TRANS reporter, ERRg transactivation. Summed up:
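Exogenous NR-Gal4 chimera activity was assessed in HepG2 cells bearing transfected GAL4-UAS reporters. After 24 h dosing, total RNA underwent RT-PCR, fluorescent primer extension and HpaI digestion before capillary electrophoresis, with gain of signal scored against DMSO.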

Test [16] addresses Steroid hormone receptor ERR1 (Homo sapiens) (UniProt P11474). Description: ATG_ERRa_TRANS: Attagene TRANS-FACTORIAL HepG2 Assay for human Estrogen-Related Receptor alpha (ERRa) (AID 2282971). The settings on record: HepG2 Attagene TRANS reporter, ERRa transactivation. The method, boiled down: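 HepG2 cells were transiently transfected with multiple GAL4-UAS reporter units, then dosed with compound for 24 h. Total RNA was reverse-transcribed, reporter cDNA PCR-amplified and fluorescently labelled, and fragments resolved by capillary electrophoresis; induction was compared with DMSO.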

Test [17] addresses Nuclear receptor subfamily 4 group A member 2 (Homo sapiens) (UniProt P43354). Description: ATG_NURR1_TRANS: Attagene TRANS-FACTORIAL HepG2 Assay for human Nuclear Receptor Related Protein 1 (NURR1) (AID 2282985). The following applies: HepG2 Attagene TRANS reporter, mRNA readout. Summed up: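 Measures transcriptional activation by an exogenous NR-Gal4 chimera in transfected HepG2 liver cells. After 24 h, reporter RNA is reverse-transcribed, amplified and resolved by capillary electrophoresis; DMSO defines baseline.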

In test [18] the target is Hepatocyte nuclear factor 4-alpha (Homo sapiens) (UniProt P41235). Description: ATG_HNF4a_TRANS: Attagene TRANS-FACTORIAL HepG2 Assay for human Hepatocyte Nuclear Factor 4 alpha (HNF4a) (AID 2282982). The following applies: HepG2 HNF4a transactivation reporter, mRNA readout. Summed up:
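Multiplexed reporter assay: transfected HepG2, 24 h exposure, total RNA → oligo(dT) RT → PCR → 6-FAM extension → HpaI digest → CE fluorescence. DMSO = negative control.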

Results filed as inconclusive are left out. Activity calls are given as the source filed them. How the source made its calls, unless noted: active means hit-call score of the fitted dose curve at least 0.9, where 1 is the maximum; inconclusive means response in the unintended direction; inactive means score below 0.9.

Chain of Nuclear receptor subfamily 4 group A member 2 (Homo sapiens) (P43354 whole entry, looked up, the tested form may be a part): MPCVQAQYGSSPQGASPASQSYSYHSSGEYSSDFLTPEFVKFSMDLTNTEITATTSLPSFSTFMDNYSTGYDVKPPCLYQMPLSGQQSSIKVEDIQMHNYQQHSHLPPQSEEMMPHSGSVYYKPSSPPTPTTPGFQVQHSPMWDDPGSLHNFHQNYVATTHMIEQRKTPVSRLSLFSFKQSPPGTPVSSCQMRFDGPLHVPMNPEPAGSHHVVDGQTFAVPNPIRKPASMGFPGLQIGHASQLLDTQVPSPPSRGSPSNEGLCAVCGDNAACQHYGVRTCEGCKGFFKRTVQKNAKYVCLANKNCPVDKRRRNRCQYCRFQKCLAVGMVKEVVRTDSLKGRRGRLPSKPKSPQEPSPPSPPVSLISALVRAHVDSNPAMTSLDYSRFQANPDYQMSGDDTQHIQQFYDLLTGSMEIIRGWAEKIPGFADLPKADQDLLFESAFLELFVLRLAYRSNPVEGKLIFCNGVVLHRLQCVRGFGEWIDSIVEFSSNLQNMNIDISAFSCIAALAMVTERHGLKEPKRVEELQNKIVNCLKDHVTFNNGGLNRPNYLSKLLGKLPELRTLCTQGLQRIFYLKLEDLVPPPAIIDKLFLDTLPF
Chain of Bile acid receptor (Homo sapiens) (Q96RI1 whole entry, looked up, the tested form may be a part): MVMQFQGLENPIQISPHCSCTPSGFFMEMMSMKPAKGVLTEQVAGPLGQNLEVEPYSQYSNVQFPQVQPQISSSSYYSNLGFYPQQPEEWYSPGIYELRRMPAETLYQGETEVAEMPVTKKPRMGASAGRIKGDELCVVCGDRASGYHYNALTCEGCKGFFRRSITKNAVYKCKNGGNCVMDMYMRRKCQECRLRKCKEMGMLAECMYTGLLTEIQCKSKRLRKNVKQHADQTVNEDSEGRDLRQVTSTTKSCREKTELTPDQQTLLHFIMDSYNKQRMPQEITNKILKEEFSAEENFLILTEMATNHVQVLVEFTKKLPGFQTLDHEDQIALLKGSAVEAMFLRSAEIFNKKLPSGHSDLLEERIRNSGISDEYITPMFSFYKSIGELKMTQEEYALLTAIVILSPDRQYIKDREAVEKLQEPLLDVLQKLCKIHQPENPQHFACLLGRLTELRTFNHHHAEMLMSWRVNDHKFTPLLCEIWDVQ
Chain of Nuclear receptor subfamily 1 group I member 3 (Homo sapiens) (Q14994 whole entry, looked up, the tested form may be a part): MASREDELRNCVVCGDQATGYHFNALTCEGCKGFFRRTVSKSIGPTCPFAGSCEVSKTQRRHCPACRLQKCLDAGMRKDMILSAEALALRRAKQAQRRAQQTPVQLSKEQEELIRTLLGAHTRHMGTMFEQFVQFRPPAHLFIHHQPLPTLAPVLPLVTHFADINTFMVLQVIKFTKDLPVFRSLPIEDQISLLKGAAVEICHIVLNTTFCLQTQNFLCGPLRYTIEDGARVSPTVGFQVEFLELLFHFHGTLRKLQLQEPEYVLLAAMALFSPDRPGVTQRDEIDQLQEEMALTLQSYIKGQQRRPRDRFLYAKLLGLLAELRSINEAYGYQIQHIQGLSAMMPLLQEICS
Chain of Estrogen-related receptor gamma (Homo sapiens) (P62508 whole entry, looked up, the tested form may be a part): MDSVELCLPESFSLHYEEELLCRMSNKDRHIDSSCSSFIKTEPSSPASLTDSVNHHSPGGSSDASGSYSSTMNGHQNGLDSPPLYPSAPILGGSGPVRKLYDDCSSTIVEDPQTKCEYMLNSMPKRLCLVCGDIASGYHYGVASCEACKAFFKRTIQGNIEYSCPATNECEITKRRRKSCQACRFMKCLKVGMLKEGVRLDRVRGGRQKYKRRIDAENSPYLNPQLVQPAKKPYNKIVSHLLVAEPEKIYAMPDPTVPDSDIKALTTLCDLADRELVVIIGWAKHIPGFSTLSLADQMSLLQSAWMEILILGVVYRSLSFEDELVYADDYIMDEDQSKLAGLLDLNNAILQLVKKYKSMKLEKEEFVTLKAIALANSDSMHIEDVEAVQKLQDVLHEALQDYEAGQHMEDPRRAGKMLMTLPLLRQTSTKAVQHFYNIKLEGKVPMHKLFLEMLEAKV
Chain of Steroid hormone receptor ERR1 (Homo sapiens) (P11474 whole entry, looked up, the tested form may be a part): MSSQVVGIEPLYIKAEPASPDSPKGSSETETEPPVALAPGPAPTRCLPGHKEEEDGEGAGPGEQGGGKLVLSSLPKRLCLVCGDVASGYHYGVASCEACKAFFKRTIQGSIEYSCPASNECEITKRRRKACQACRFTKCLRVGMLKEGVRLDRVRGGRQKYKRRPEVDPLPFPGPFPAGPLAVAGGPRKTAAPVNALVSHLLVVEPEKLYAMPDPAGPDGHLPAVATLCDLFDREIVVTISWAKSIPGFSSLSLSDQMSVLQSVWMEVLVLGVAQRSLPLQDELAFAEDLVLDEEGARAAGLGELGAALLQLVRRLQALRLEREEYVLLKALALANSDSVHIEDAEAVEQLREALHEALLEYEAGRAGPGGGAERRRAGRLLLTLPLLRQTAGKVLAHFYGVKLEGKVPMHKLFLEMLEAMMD
Chain of Androgen receptor (Homo sapiens) (P10275 whole entry, looked up, the tested form may be a part): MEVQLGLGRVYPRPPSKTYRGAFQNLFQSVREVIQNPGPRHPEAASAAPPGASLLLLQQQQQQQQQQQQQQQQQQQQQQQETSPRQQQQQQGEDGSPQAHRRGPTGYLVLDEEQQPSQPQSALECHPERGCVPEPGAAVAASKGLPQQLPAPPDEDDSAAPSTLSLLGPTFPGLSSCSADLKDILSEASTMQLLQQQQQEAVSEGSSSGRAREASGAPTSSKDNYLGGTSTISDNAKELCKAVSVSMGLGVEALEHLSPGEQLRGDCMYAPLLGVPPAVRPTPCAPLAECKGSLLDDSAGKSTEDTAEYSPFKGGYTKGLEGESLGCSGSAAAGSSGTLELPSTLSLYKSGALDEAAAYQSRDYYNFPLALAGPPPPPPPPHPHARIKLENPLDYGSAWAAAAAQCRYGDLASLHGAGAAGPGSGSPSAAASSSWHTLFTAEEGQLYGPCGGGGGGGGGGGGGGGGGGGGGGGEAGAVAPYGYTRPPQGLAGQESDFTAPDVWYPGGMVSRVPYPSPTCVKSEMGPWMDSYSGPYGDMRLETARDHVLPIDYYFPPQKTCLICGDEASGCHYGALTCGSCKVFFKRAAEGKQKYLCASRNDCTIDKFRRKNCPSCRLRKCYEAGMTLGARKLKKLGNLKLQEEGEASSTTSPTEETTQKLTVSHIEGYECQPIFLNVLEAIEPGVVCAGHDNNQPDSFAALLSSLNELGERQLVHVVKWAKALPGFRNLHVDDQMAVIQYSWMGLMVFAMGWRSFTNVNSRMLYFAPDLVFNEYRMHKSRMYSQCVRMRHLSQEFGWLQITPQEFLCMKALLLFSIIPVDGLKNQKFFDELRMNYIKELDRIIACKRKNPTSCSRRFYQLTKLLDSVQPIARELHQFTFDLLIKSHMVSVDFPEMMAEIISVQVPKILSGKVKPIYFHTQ
Chain of Oxysterols receptor LXR-beta (Homo sapiens) (P55055 whole entry, looked up, the tested form may be a part): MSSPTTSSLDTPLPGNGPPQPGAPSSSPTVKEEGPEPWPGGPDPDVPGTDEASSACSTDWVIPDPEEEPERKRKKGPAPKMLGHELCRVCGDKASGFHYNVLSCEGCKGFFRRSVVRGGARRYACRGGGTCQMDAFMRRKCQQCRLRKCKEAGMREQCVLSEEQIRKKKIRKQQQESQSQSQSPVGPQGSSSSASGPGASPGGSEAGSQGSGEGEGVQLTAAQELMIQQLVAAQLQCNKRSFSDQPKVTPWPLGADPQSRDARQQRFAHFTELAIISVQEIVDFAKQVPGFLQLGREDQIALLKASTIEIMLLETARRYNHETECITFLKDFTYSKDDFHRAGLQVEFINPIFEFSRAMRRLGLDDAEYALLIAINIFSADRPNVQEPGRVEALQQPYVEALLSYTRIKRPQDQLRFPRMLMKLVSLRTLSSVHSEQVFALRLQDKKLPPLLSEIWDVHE
Chain of X-box-binding protein 1 (Homo sapiens) (P17861 whole entry, looked up): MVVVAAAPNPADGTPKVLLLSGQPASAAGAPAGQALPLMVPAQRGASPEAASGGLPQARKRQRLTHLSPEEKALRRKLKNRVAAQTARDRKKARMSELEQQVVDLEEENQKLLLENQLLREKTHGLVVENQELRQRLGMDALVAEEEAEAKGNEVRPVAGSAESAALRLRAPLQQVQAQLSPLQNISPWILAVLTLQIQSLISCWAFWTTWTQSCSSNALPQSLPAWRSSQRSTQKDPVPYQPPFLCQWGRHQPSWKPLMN
Chain of Glucocorticoid receptor (Homo sapiens) (P04150 whole entry, looked up, the tested form may be a part): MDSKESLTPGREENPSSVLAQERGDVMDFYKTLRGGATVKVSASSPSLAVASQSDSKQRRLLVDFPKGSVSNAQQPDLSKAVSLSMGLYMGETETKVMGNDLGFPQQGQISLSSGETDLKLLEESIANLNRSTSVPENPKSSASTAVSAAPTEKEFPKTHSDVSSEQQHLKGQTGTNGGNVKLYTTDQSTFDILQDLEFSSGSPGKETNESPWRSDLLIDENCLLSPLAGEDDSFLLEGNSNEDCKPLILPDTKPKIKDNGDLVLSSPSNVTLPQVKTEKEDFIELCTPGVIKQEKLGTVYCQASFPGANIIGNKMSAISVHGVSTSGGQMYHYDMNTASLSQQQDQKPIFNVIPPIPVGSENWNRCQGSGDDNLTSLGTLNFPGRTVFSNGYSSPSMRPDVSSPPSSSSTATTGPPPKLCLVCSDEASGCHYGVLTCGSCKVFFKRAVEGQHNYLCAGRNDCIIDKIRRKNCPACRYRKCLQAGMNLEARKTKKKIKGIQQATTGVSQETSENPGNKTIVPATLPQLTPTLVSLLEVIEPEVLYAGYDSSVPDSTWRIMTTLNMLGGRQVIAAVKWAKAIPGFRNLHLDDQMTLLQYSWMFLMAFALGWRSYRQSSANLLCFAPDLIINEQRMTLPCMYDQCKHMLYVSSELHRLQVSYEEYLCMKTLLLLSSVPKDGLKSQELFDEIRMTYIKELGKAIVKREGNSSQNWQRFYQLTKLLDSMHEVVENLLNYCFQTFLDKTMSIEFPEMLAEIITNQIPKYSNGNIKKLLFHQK

As for `Nc1ccc([N+](=O)[O-])cc1Cl`, the call in test [1], in test [2], in test [3], in test [4], in test [5] and in test [6] was inactive. Moreover, the outcome in [7], in [8], in test [9], in [10], in test [11] and in test [12] was inactive.
With `CSC(C)(C)C=NO`, the result in test [1], in test [2], in [3], in test [4], in test [13] and in test [6] was inactive. In addition, the molecule was called inactive in test [14].
For `Cc1ccc(N)cc1N`, the result in test [1], in test [2], in test [3], in [4], in test [5] and in test [6] was inactive. For the same molecule, the result in test [8], in test [15], in test [9], in test [10] and in test [14] was inactive.
As for `COCCOCCO`, the call in [1], in test [2], in [3], in test [4], in test [13] and in test [16] was inactive. Also, the outcome in [6], in test [8], in test [15] and in test [14] was inactive.
What is called AC50 is the concentration at which the activity in the assay is half-maximal. In the case of `Nc1cc2c3c(c1)C(c1ccccc1)=N[C@@H](NC(=O)c1cccnc1)C(=O)N3CC2`, the result in test [1], in [2], in test [3], in test [13], in test [5] and in test [9] was inactive. Besides, the outcome in [11], in [14] and in test [12] was inactive. In addition, the AC50 in test [4] was 38.4 µM (active); in [6], 92.1 µM (active).
In the case of `OCC(F)(F)OC(F)(F)C(F)(F)OC(F)(F)C(F)(F)OC(F)(F)CO`, the results for the AC50 in test [1], in test [4] and in test [5] were 9.92 µM (active), 18.6 µM (active) and 0.281 µM (active), respectively. The call in test [2], in test [3], in test [16], in [6], in [7] and in test [9] was inactive. Also, the molecule was called inactive in test [10], in test [11] and in test [14].
As to `CC(Cc1ccc(OCC(=O)O)cc1)NCC(O)c1csc(C(F)(F)F)n1` (stereo not given), the molecule was classed as inactive in test [1], in test [2], in test [3], in test [4], in [13] and in test [6]. Besides, the call in test [8], in test [15], in [11] and in test [17] was inactive.
For the molecule `O=P1(N(CCCl)CCCl)NCCCO1` (stereo not given), the molecule was classed as inactive in test [1], in test [2], in [3], in test [4], in test [16] and in [6]. Besides, the result in test [8], in test [9], in test [11], in test [14] and in test [12] was inactive. In [5], the AC50 was 17 µM (active).
For the molecule `c1nc[nH]n1`, the result in [1], in test [2], in test [3], in test [4], in [13] and in [6] was inactive. Further, the call in [11], in test [14], in test [12] and in test [17] was inactive. Moreover, the AC50 in test [5] is 24.8 µM (active).
Turning to `FC(F)(F)c1ccc(Cl)cc1`, the outcome in test [1], in test [2], in test [3], in test [4], in test [13] and in [6] was inactive. Moreover, the molecule was called inactive in test [8], in test [9], in test [11], in test [18], in test [14] and in test [12].
For the molecule `CCOP(=S)(Oc1ccc([N+](=O)[O-])cc1)c1ccccc1` (stereo not given), the outcome in test [1], in [2], in [3], in test [16], in [6] and in [15] was inactive. Besides, the result in test [14] and in test [17] was inactive. The AC50 in [4] was 6.46 µM (active); in [5], 3.9 µM (active).
On to `O=C(O)C(F)(F)OC(F)(F)C(F)(F)OC(F)(F)C(=O)O`, for which the outcome in [1], in test [2], in test [3], in test [4], in test [5] and in [16] was inactive. The result in [6], in [7], in test [9], in test [10], in [14] and in [12] was inactive.
